Screening results as filed in PubChem.
TLR9-MyD88 inh = TLR9-MyD88 interaction inhibition; Q9NR96+Q99836; CHO BLA complementation TLR9-MyD88, CCF4 FRET ratio; inhibition, % at 4.98 µM; 340,000 tested, 0.21% active;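 active = inhibition above the mean over all tested compounds plus 3 SD, cut at about 21% in these data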;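 also: 0% = DMSO only wells and 100% = clavulanate BLA inhibitor control wells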
Target sequence (Q99836 whole entry, looked up): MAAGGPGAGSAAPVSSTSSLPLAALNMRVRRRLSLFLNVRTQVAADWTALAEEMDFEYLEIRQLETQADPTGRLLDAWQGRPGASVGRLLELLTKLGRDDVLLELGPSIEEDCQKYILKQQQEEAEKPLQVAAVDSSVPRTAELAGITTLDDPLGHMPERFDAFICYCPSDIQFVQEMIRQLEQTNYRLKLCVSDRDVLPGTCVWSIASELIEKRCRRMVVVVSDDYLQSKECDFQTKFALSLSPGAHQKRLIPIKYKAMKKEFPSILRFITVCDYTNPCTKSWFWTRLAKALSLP
Target sequence (Q9NR96 whole entry, looked up): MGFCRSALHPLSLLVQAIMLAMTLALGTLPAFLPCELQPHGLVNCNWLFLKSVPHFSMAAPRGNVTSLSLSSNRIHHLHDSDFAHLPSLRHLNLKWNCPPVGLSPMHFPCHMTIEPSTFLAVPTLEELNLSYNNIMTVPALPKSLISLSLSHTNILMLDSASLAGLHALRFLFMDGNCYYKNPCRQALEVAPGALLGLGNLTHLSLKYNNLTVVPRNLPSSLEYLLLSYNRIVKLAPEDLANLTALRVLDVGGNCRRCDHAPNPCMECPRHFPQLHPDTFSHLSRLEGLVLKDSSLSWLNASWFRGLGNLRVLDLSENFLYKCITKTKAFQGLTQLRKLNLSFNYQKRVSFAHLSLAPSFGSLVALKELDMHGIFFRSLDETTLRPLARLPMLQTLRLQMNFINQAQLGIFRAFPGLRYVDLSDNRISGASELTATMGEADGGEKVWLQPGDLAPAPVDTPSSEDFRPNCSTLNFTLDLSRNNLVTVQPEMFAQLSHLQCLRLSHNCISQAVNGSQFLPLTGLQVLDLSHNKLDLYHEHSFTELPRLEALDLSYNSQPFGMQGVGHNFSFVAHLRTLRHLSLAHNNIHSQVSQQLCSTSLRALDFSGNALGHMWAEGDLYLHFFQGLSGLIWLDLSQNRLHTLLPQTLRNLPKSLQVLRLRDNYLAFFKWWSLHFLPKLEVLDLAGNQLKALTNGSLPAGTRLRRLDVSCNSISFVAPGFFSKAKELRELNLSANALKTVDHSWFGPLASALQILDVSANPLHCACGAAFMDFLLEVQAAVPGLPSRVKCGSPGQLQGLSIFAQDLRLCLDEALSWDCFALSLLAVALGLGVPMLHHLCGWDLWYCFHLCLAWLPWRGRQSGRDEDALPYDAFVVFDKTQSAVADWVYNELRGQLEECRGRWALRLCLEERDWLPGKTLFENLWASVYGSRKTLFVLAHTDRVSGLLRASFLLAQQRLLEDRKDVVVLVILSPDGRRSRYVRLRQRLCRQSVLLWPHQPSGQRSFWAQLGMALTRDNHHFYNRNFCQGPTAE
ANO1 activ = activates or potentiates the mouse TMEM16A chloride channel | Q8BHY3 | B-score at 10 µM | HEK293 TMEM16A/YFP-H148Q/I152L, iodide quench fluorescence; stronger effect = lower value | 340,000 tested, 0.3% active;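 active = fluorescence-ratio B-score plate-corrected deviation score at least 3 library SD below zero, with starting fluorescence score within 5 deviations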;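 also: channel opened by trigger with iodide after compound preincubation; score built on the fluorescence ratio of max minus min over baseline; more negative score means more quench and so TMEM16A activation or potentiation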
TMEM16A inh = mouse TMEM16A channel inhibition, primary screen | HEK293 TMEM16A/YFP iodide influx fluorescence, ionomycin | normalized B-score (activity score, 25-100; higher = stronger inhibition) at 10 µM | 310,000 tested, 1.2% active;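 active = ratio plate-corrected score three or more library SD toward inhibition, starting fluorescence score within five deviations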;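 also: score derived from kinetic fluorescence span divided by baseline fluorescence per well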
NOD2 RIPK2 PPI = blocks binding of human NOD2 to RIPK2; CHO BLA complementation NOD2-RIPK2, CCF4 ratio; inhibition, % at 4.98 µM; 360,000 tested, 0.38% active; AID 624267; in the data active = inhibition above about 21%;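 also: 0% = vehicle only and 100% = reference blocker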
TLR4-MyD88 BLA = blocks binding of human TLR4 to MyD88 | O00206+Q99836 | HeLa CL3-4 TLR4/MyD88 BLA complementation, FRET ratio | inhibition, % at 8.4 µM | 200,000 tested, 0.18% active | AID 861; in the data active = inhibition above about 25%;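 also: 0% = vehicle and 100% = reference inhibitor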
m5-HT2A agonist = activates the mouse 5-HT2A serotonin receptor | activation, % at 7.6 µM | CHO-K1 mHTR2A beta-arrestin complementation, luminescence; percent of 30 µM serotonin response | 360,000 tested, 0.66% active;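 active = activation above a run cutoff, the mean activation of all tested compounds plus 3 SD, cut at about 14% in these data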;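 also: 0% = plate median of compound wells and 100% = 30 µM serotonin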
TMEM16A reconf = re-confirmation of mouse TMEM16A chloride channel inhibitors; shares compounds with TMEM16A inh; HEK293 TMEM16A/YFP-H148Q, iodide quench fluorescence; ionomycin added to raise cell calcium; inhibition, % at 10 µM; 2,300 tested, 39% active; AID 652189;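 active = mean duplicate percent inhibition, scaled so buffer wells are 0 and the reference blocker 100, over three buffer SD above buffer mean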
TMEM16A Ca cntr = calcium mobilization counter-screen hit for TMEM16A inhibitor series | calcium response (% of ionomycin), % at 10 µM | TMEM16A/YFP HEK293, Fluo4 calcium mobilization | shares compounds with TMEM16A inh | 2,300 tested, 2% active;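 active = duplicate-averaged calcium signal over 20% of the ionomycin maximum, relative to buffer baseline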;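 also: each well's signal is peak minus trough fluorescence divided by its pre-addition baseline; 0% = buffer wells and 100% = ionomycin wells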
Parental YFP cnt = parental YFP-HEK293 iodide quench counter-screen activity. ionomycin. AID 652233. shares compounds with TMEM16A inh. 2,300 tested, under 10 active. YFP ratio F(max-min)/F0 at 10 µM;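 active = yellow fluorescent protein signal ratio exceeding the buffer control mean by over 5 SD of those controls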;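 also: ratio is mean of duplicate wells from kinetic YFP trace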
ClC-1 rat inh = blocks the rat ClC-1 voltage-dependent chloride channel; shares compounds with TMEM16A inh; CHO ClC-1-YFP, iodide influx fluorescence quench; iodide control reads 0, buffer control 100; ratio percent, % at 10 µM; 2,300 tested, under 10 active; AID 652236;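 active = duplicate-mean ratio percent above the mean of iodide-only control wells, which defines zero, plus 5 of their SD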;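 also: higher percent means stronger block of ClC-1 iodide influx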
* marks the source's active call; other numbers are inactive results; i = inactive; nt = no result given. The list is not random: actives were taken first. Their share in the collection is about 2.4%.

SMILES	TLR9-MyD88 inh	ANO1 activ	TMEM16A inh	NOD2 RIPK2 PPI	TLR4-MyD88 BLA	m5-HT2A agonist	TMEM16A reconf	TMEM16A Ca cntr	Parental YFP cnt	ClC-1 rat inh
CCN(Cc1ccccc1)c1ccccc1	-3	i	nt	2	nt	-1	nt	nt	nt	nt
O=c1cc(C(F)(F)F)[nH]c2ccc(OC(F)(F)F)cc12	nt	i	100*	-4	nt	13	43%*	i	-0.87	-21
COc1ccc(-c2csc(NCCc3nc4cc(Cl)c(N5CCCCC5)cc4n3CCOCCO)n2)cc1	3	i	i	2	nt	-1	nt	nt	nt	nt
CC(Sc1nc(NCc2ccccc2)nc(N2CCOCC2)n1)C(=O)Nc1ccccc1 (configuration not stated)	9	i	i	-5	19	-5	nt	nt	nt	nt
Fc1ccc2[nH]c3c(NCc4ccccc4)ncnc3c2c1	-5	i	100*	4	nt	6	66%*	i	-1	-26
C=CCSc1nnc(NC(=O)c2ccc(N3CCCC3=O)cc2)s1	-6	i	nt	2	nt	0	nt	nt	nt	nt
CN1CCC(CO)(Cc2ccccc2)CC1	-11	i	i	-3	-13	-6	nt	nt	nt	nt
Cc1cccc(C)c1NC(=O)Cn1nc(C)n2cccc2c1=O	5	i	i	1	nt	5	nt	nt	nt	nt
COc1ccc(NC(=O)c2csc(Cc3ccc(Cl)cc3)n2)cc1	7	i	100*	-2	-11	2	i	i	-0.91	-4
Oc1ccc(Cl)cc1/C=C/c1ccc2cccc(O)c2n1	13	i	nt	5	-4	-3	nt	nt	nt	nt
COc1ccc(-n2nc(C(=O)NCC(=O)NCCc3ccc(OC)c(OC)c3)c3ccccc3c2=O)cc1Cl	-1	i	25*	-9	nt	2	i	i	-1.3	-4
NC(=O)[C@@H]1CCCCNc2c(F)cc([N+](=O)[O-])cc2C(=O)N[C@@H](CC(=O)O)C(=O)NCC(=O)N1	-3	i	i	-2	-18	3	nt	nt	nt	nt
O=C(Nc1nccs1)c1c(O)c2c([nH]c1=O)CCCC2	0	i	i	0	nt	-2	nt	nt	nt	nt
CC(=O)C1=C(O)C(=O)N(Cc2cccnc2)C1c1ccc(C)cc1 (configuration not stated)	nt	nt	nt	nt	-7	nt	nt	nt	nt	nt
COc1ccc(C(=O)Nc2ccccc2C(=O)NC(Cc2ccc(O)cc2)C(=O)NNC(=O)c2ccccc2Cl)cc1 (configuration not stated)	-14	i	i	-1	2	0	nt	nt	nt	nt
NC1=NC[C@H](Cc2ccccc2)N1CCCCC1CCCCC1	-6	i	25*	-4	nt	-6	38%*	i	-1	-12
O=C(c1cc(-c2ccccc2)on1)N1CCc2ccccc2C1	-4	i	i	1	5	-1	nt	nt	nt	nt
Cc1cc(C(=O)COc2ccc(-c3nnco3)cc2)c(C)n1Cc1ccccc1	1	i	100*	-2	-5	-3	18%*	i	-0.84	-16
CCOc1cc(/C=N/NC(=O)c2ccc(CN3CCOCC3)cc2)ccc1OCc1ccccc1	-1	i	25*	7	-1	3	21%*	i	-1	-10
Cc1c(C(=O)Nc2ccc(Oc3ccccc3)cc2)sc2nc3n(c(=O)c12)CCC3	-13	i	100*	-10	-7	7	i	i	-1.2	-18
Cc1cc(C(=O)COc2cccc(-n3cnnn3)c2)c(C)n1-c1ccccc1	-2	i	100*	-9	0	-3	i	i	-0.95	-3
CCOc1ccc(S(=O)(=O)Nc2cc(Cl)ccc2O)cc1	-9	i	100*	-4	-5	-2	36%*	i	-0.9	-19
COc1ccc(OC)c(S(=O)(=O)N2Cc3ccccc3CC2C(=O)O)c1 (configuration not stated)	-3	i	i	-3	7	-2	nt	nt	nt	nt
COc1cc(OC)cc(C(=O)NC(C(=O)O)C23CC4CC(CC(C4)C2)C3)c1 (configuration not stated)	-4	i	i	-8	0	1	nt	nt	nt	nt
OC(c1ccccc1)(c1nc(/C=C/c2ccccc2)cs1)C(F)(F)F (configuration not stated)	nt	nt	nt	-2	nt	-11	nt	nt	nt	nt
SMILES	TLR9-MyD88 inh	ANO1 activ	TMEM16A inh	NOD2 RIPK2 PPI	TLR4-MyD88 BLA	m5-HT2A agonist	TMEM16A reconf	TMEM16A Ca cntr	Parental YFP cnt	ClC-1 rat inh
Cc1cccc(C)c1NC(=S)N1CCCN(Cc2ccc(F)cc2)C1	1	i	i	-2	-1	-5	nt	nt	nt	nt
COc1ccc(NC(=O)CCc2nc3ccccc3s2)c(OC)c1	-2	i	i	-12	11	3	nt	nt	nt	nt
O=C1c2ccccc2C(=O)N1Cc1nn2c(-c3ccc(Cl)cc3)nnc2s1	10	i	25*	-35	nt	9	i	i	-0.96	-4
COC(=O)c1cc(CSc2nc3ccccc3c(=O)n2C)oc1C	12	i	100*	1	nt	3	34%*	i	-1.1	-12
COc1ccc(NC(=O)c2cccc(N3C(=O)C4C5C=CC(C5)C4C3=O)c2)cc1 (configuration not stated)	-6	i	i	2	nt	7	nt	nt	nt	nt
O=C(N[C@@H](Cc1ccccc1)C(=O)OCc1ccccc1)c1nc[nH]c1C(=O)N1CCN(c2ccccc2)CC1	-2	i	i	15	nt	-3	nt	nt	nt	nt
Cc1cccnc1CN1CCN(C(=O)c2cc(COc3ccc4ncccc4c3)on2)CC1	0	i	25*	-4	-8	2	22%*	i	-1.1	-40
Cc1ccc(N=Cc2c(O)c3ccccc3n(C)c2=O)cc1	6	i	i	0	nt	-2	nt	nt	nt	nt
CCC(Sc1ccc2nnc(-c3ccc(OC)c(OC)c3)n2n1)C(=O)O (configuration not stated)	-1	i	100*	-2	11	3	i	i	-0.79	-6
CCOC(=O)c1c(NC(=O)CSc2nc3ccccc3o2)sc(C(C)=O)c1C	6	i	100*	-1	-19	-1	22%*	i	-1.1	-3
O=C1CCCc2cc3c(cc21)CC1(C3)Cc2cc3c(cc2C1)C(=O)CCC3	-1	i	25*	-3	nt	1	20%*	i	-1.2	-10
CCN(CC)S(=O)(=O)c1cccc(C(=O)OCC(=O)c2ccc3c(c2)OCCO3)c1	-3	i	25*	-2	-7	1	16%*	i	-0.53	-7
C/C(CCC(C)C)=N\NC(=O)COc1ccccc1-c1ccccc1	5	i	nt	9	4	-4	nt	nt	nt	nt
